# PI5P4K alpha inh: qHTS for Inhibitors of phosphatidylinositol 5-phosphate 4-kinase (PI5P4K) | Phosphatidylinositol 5-phosphate 4-kinase type-2 alpha (Homo sapiens), P48426 | PI5P4Kalpha enzyme, ADP-Glo luminescence, 60 min; active compounds read low | max response, % | 330,000 tested, 1.2% active | AID 652105, 2013; active means max response of -50% or lower; inconclusive means between -30% and -50%; inactive means -30% or higher; further: value at the top dose of about 77 µM; on the % scale 0 is the no-effect control and ±100 the full control effect
#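 Luminescence from ADP-Glo served as readout of PI5P4Kalpha activity in a qHTS format. Reaction: enzyme, substrate, compound, ATP at 5 microM final, 60 min at RT.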
# WRN inhibitor: qHTS for Inhibitors of WRN Helicase; WRN helicase unwinding, fluorescent forked duplex, kinetic; Potency, µM (highest dose often 114 µM), inactives show at the top dose activity change, negative = inhibition, hits mostly inhibitors; 360,000 tested, 0.46% active; further: potency means the concentration at half of the fitted maximal effect; on the % scale 0 is the no-effect control and ±100 the full control effect; nearly all actives have a fitted effect of over 55% in size
#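 Screening of the MLSMR collection measured strand separation of a quenched forked DNA duplex (100 nM) by 20 nM WRN with 2 mM ATP, all final. Compounds were preincubated with enzyme 15 min at room temperature.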
# Pol iota inh: qHTS for Inhibitors of Polymerase Iota; AID 588590, 2011; Potency, µM (top dose mostly 115 µM), for the others: top-dose activity, negative = inhibition, usual class: inhibitors; DNA polymerase iota (Homo sapiens), Q9UNA4; Pol iota fluorescent replication assay, 10 min; 390,000 tested, 1% active; further: potency means the concentration at half of the fitted maximal effect
#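 Pol iota at 10 nM preincubated 15 min with compounds at room temperature; reaction started with fluorescent substrate, 50 nM final. Fluorescence read kinetically at 0 and 10 min; buffer-only wells as negative control.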
# POLB inh: qHTS Assay for Inhibitors of DNA Polymerase Beta. Pol beta primer extension/strand displacement, fluorescence kinetic. 340,000 tested, 1.3% active. Potency, µM (series often up to 114 µM), for the others: at the highest dose activity change, negative = inhibition, most hits filed as inhibitors. P06746; further: potency means the concentration at half of the fitted maximal effect; on the % scale 0 is the no-effect control and ±100 the full control effect
#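 Pol beta (10 nM) and compounds were preincubated 15 min at room temperature, then 50 nM substrate (final) started primer extension/strand displacement. Reads were taken at 0 and 10 min; concentration-response data were fitted to a four-parameter Hill equation.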
# Pol eta inh: qHTS for Inhibitors of Polymerase Eta; DNA polymerase eta (Homo sapiens), Q9Y253; recombinant Pol eta, fluorescent DNA replication assay; Potency, µM (titrated, usually from 114 µM), for inactives: at the highest dose activity change, negative = inhibition, actives largely listed as inhibitors; 390,000 tested, 1.2% active; further: potency means the concentration at half of the fitted maximal effect; on the % scale 0 is the no-effect control and ±100 the full control effect
# Target sequence (Q9Y253 whole entry, looked up): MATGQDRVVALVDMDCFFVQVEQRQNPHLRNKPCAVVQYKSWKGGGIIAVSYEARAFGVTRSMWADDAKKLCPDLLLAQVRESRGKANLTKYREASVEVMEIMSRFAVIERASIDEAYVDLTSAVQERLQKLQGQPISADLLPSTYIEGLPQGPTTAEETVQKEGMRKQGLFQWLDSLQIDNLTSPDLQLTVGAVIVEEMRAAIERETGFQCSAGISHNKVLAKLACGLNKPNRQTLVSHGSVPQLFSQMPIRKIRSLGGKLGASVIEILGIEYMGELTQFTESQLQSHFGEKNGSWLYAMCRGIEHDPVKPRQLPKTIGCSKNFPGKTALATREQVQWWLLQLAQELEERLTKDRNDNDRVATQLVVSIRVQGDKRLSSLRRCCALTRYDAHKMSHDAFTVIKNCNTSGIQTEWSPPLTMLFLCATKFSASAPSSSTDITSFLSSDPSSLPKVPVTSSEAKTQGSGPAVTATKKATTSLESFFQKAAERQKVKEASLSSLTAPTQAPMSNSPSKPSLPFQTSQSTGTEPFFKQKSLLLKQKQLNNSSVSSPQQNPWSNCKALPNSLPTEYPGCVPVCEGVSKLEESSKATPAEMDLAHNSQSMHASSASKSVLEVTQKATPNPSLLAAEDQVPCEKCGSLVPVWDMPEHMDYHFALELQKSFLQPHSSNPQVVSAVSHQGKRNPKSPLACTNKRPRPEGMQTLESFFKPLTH
#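 Pol eta (10 nM) was preincubated with compounds for 15 min at room temperature, after which fluorescent replication substrate (50 nM final) was added to start the reaction. Fluorescence was read kinetically at 0 and 10 min.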
# POLK inh: qHTS for Inhibitors of Polymerase Kappa | DNA polymerase kappa (Homo sapiens), Q9UBT6 | purified Pol kappa, fluorescent DNA synthesis assay, 10 min | Potency, µM (top dose mostly 107 µM), inactives show top-dose activity, negative = inhibition, usual class: inhibitors | 400,000 tested, 0.53% active | AID 588579, 2011; further: potency means the concentration at half of the fitted maximal effect; on the % scale 0 is the no-effect control and ±100 the full control effect
#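 Fluorescent qHTS in 1536-well format: enzyme (10 nM) and compound sat 15 min at room temperature before 50 nM substrate (final) was added. Signal taken at 0 and 10 min; no-enzyme buffer wells were negative controls.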
# Starred values were filed as active, the others as inactive; ? = inconclusive; nt = not tested or not shown; [ ] = remark or other dose. Most compounds without a hit are left out; they make up all but 2.8% or so of the library. Unless noted, the call rests on the fitted dose curve; in most records, active means well fitted curve in the direction sought with a large enough effect; inconclusive means small, poorly fitted or top-dose-only effect, or another doubt; inactive means no such curve, though single readings can be large; an effect the other way counts as inactive or inconclusive.
SMILES,PI5P4K alpha inh,WRN inhibitor,Pol iota inh,POLB inh,Pol eta inh,POLK inh
CCC(C)NC(=O)c1cc(Sc2nnc(C)s2)nc2ccccc12 (stereo unspecified),nt,nt,nt,1%,nt,nt
C[C@@H]1COC(=O)[C@@H](CC(=O)OC(C)(C)C)C/C=C\C[C@H](CC(=O)NCCO)C(=O)N1,8,4%,33%,nt,-15%,5%
Cc1cccc(CNc2ncnc3ccc(-c4cccc(C#N)c4)cc23)c1,nt,nt,nt,nt,nt,-19%[60.1 µM]
CCOC(=O)CS(=O)(=O)c1nc(-c2ccc(F)cc2)cc(C(F)(F)F)n1,-11,50µM*,-6%,-22%,-4%,-15%
CCN(CC)S(=O)(=O)c1ccc(N(C)C)c(NC(=O)CSCc2c(C)noc2C)c1,1,-18%,21%,1%,1%,-14%
NC1=NC(=O)/C(=C\c2ccc(-c3ccccc3[N+](=O)[O-])o2)S1,nt,nt,20µM*,nt,nt,?
O=c1cc(-c2ccc(O)cc2)oc2cc(O[C@@H]3O[C@H](CO)[C@H](O)[C@H](O)[C@H]3O)cc(O)c12,nt,nt,-6%,nt,nt,17%
Cc1c(Cl)cccc1-n1ncc(C(=O)Nc2ccc3c(c2)OCCO3)c1C1CCN(C(=O)OC(C)(C)C)CC1,nt,nt,4%,2%,nt,-11%
CC(C)c1ccc(Nc2nnns2)cc1,-22,?,147%,4%,-2%,4%
CCN(CC)C(=O)c1[nH]cnc1C(=O)Nc1cccc(Cl)c1,2,1%,6%,nt,-8%,7%
Cn1cccc1-c1nc2ccc(NC(=O)c3ccco3)cc2[nH]1,-1,-12%,-2%,-19%,-2%,-11%
COc1ccc(F)cc1-c1cc(NC=O)c2ncc(-c3cccc(C(=O)N(C)C)c3)n2c1,-51*,-10%,nt,nt,nt,nt
COc1ccc2ccc3c(c2c1)N=C[C@]1(O3)N(C)c2ccccc2C1(C)C,?,11µM*,?,14%,71µM*,-8%
CCOC(=O)C1CCc2c(ccc3ccccc23)N1CCC#N (stereo unspecified),1,-2%,nt,nt,-14%,nt
Cc1ccc(Cn2cccc2/C=C2/C(=N)N3C=CSC3=NC2=O)cc1,-6,-19%,?,0%,71µM*,-8%
Cc1ccc(-c2cc(C(=O)Nc3ccccc3C)c3ccccc3n2)o1,?,-23%,0%,10µM*,?,-8%
COC(=O)c1cccc(-c2ccc(C(c3c(C)[nH][nH]c3=O)c3c(C)[nH][nH]c3=O)o2)c1,?,?,7.1µM*,?,-5%,-7%
CC(/C=C/c1ccco1)=N/NC(=O)c1ccccc1Cl,-9,-19%,-14%,2%,?,-1%
O=C(O)CCCN1C(=O)/C(=C\c2ccccc2OCc2ccccc2)SC1=S,-1,?,?,?,79µM*,-14%
C=CCn1c(SCC(=O)c2ccc(CNC(C)=O)o2)nc2ccccc2c1=O,2,-34%,16µM*,?,?,?
Cc1cccnc1NC(=O)CCc1nnc2ccc(NCc3ccco3)nn12,-13,-13%,?,?,45µM*,-28%
CCCCOC(=O)c1ccc(NC(=O)c2cc(-c3ccccc3)on2)cc1,nt,nt,50%,-25%,-14%,-1%
CCOC(=O)CSC1=C(C#N)C(=O)NC(c2ccc(OC)cc2)S1 (stereo unspecified),-63*,-2%,?,-1%,-4%,-9%
CC(Oc1ccccc1)C(=O)N=Nc1c(O)[nH]c2ccc([N+](=O)[O-])cc12 (stereo unspecified),-4,1%,79µM*,-25%,35µM*,-12%
O=C(NC(=S)Nc1c(Cl)ccc2nsnc12)c1ccco1,-7,-18%,25µM*,10%,-4%,-24%
SMILES,PI5P4K alpha inh,WRN inhibitor,Pol iota inh,POLB inh,Pol eta inh,POLK inh
COc1cc(/C=N/NC(N)=S)ccc1OCC(=O)Nc1ccc(C)c(C)c1,-6,-19%,?,-1%,?,5%
COc1ccc(Nc2nc(N3CCCC3)nc3ccccc23)c(OC)c1,nt,?,?,20µM*,-18%,-21%
CC1(C)NC(=O)N(CC(=O)OCC(=O)c2ccc(Br)s2)C1=O,-64*,-12%,?,nt,?,-23%
CC1CCCCC1NC(=O)COC(=O)c1ccc([N+](=O)[O-])o1 (stereo unspecified),-4,-9%[11.6 µM],32µM*,nt,89µM*,-19%
O=c1c2c(-c3ccccc3)csc2ncn1/N=C/c1cccc([N+](=O)[O-])c1O,-103*,-6%,-25%,-21%,1%,-19%
O=C(O)CN1C(=O)/C(=C\c2ccccc2OCc2ccc(Cl)cc2)SC1=S,?,-31%,45%,?,79µM*,-20%
Cc1ccc(S(=O)(=O)NC(=O)c2cc(C)n(-c3cc(S(=O)(=O)N4CCOCC4)ccc3N3CCCC3)c2C)cc1,nt,-11%,?,?,89µM*,-25%
Cc1ccc(Cn2cnc3nc4c(cc3c2=O)CC(C)CC4)cc1 (stereo unspecified),nt,nt,11%,8%,-18%,-7%[60.1 µM]
O=C1c2sc3nc4n(c(=O)c3c2CCC1Br)CCCCC4 (stereo unspecified),-29,-33%,?,50µM*,?,-6%
COc1ccc(S(=O)(=O)Nc2ccccc2C(=O)NCc2ccco2)cc1,-20,-9%,?,-14%,-15%,-1%
C=CCn1c(SCC(=O)c2ccccc2)nnc1-c1cc2ccccc2o1,-2,-12%,-11%,?,-6%,-5%
